Test [1] deals with Wnt5a (protein binding on small-molecule microarray). The test can be described thus: Wnt5a binders on small-molecule microarray, primary screen, biophysical, 635/667 nm fluorescence (AID 1142).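 Note: fluorescence read at 667 nm with signal to noise per printed feature.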 The settings on record: 635 nm fluorescence, higher = more signal.
A short description of test [2]: cell viability in Huh7 cells, primary screen, cytotoxicity control for HCV replication inhibitor project, CellTiter-Glo luminescence, basal, 48 h (AID 1143).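 Note: Huh7 hepatoma cells carrying a hepatitis C replication reporter with no stimulus; test concentration not given here.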 The settings on record: Huh7 HCV replicon, higher = more signal, called active from +8 up or from −8 down. (ATP-based viability assays read luminescence as a measure of living cells.)
A short description of test [3]: P. aeruginosa biofilm formation inhibitors, primary screen, PAO1 strain, BacTiter-Glo luminescence, LB-PBS (AID 1144). To be noted: 12 h, higher = more signal.
Test [4] in a line: CREB reporter modulators without forskolin, primary screen, cell-based, PC12, CRE-LacZ reporter, unstimulated (AID 1145). To be noted: no forskolin, luminescence, 4.5 h, higher = more signal, called active from +8 up or from −8 down.
Test [5] in a line: CREB reporter modulators under forskolin, primary screen, cell-based, PC12, CRE-LacZ reporter, forskolin-stimulated (AID 1146).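 Note: PC12 cells with 6xCRE LacZ reporter stimulated by forskolin 10 µM; beta-galactosidase reporter signal reflecting CREB driven transcription.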 To be noted: luminescence, 4.5 h, higher = more signal, called active from +8 up or from −8 down.
In test [6] the target is Streptavidin (Streptomyces avidinii) (UniProt P22629). Nature of the test: streptavidin binders on small-molecule microarray, primary screen, artefact control for SMM compound annotation, biophysical, 635/667 nm fluorescence (AID 1147).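 Note: signal reflects streptavidin binding to arrayed compounds as a control protein.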 The settings on record: streptavidin binding, higher = more signal.
A short description of test [7]: small-molecule binders of probe aInhba, primary screen, biochemical, small-molecule microarray, 635/667 nm fluorescence (AID 1148).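 Note: score merges 667nm spot fluorescence with signal-to-noise for antibody binding to printed compounds.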 The settings on record: higher = more signal.
Test [8] deals with Torsin-1A (Homo sapiens) (UniProt O14656). Nature of the test: torsin A binders from cell lysate, primary screen, small-molecule microarray, wild-type, 635/667 nm (AID 1149). To be noted: COS7 hTOR1A-WT lysate, 635 nm fluorescence, higher = more signal.
Test [9] has the same target. Nature of the test: small-molecule binders of mutant TOR1A in lysate, primary screen, cell lysate, small-molecule microarray, COS7 lysate, 635/667 nm fluorescence (AID 1150).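 Note: score pools 667 nm emission and signal to noise measuring lysate protein binding.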 The settings on record: COS7 hTOR1A mutant lysate, 635 nm fluorescence, higher = more signal.
The test system of test [10] is Sonic hedgehog protein (Shh). Nature of the test: small-molecule binders of Shh protein, primary screen, biochemical, small-molecule microarray, 635/667 nm fluorescence (AID 1151).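 Note: Shh protein binding to compounds spotted on small-molecule microarray slides; score combines spot fluorescence intensity with signal-to-noise across triplicate slides.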 The settings on record: small-molecule microarray binding, 635 nm fluorescence; higher = more signal.
Test [11] in a line: E. coli DRC41 culture turbidity changes, primary screen, E. coli filamentation inducer project, strain DRC41, OD650, 48 h (AID 1152).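 Note: E. coli MC1000 strain DRC41 lacking acrAB efflux pump and sulA.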 The settings on record: E. coli DRC41 (acrAB sulA), higher = more signal, called active from +8 up or from −8 down.
Test [12] in a line: small-molecule binders of probe aLefty1, primary screen, biochemical, small-molecule microarray, 635/667 nm fluorescence (AID 1153).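 Note: score merges spot fluorescence with signal-to-noise ratio from the scanned slide images.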 To be noted: higher = more signal.
Test [13] can be described thus: PSAC antagonists in infected red cells, primary screen, cell-based, P. falciparum Indochina, OD700, 1 h (AID 1154). The settings on record: P. falciparum Indochina infected RBC osmotic lysis, higher = more signal, called active from +8 up or from −8 down.
Test [14] can be described thus: PSAC antagonists in infected red cells, primary screen, cell-based, P. falciparum Indochina, OD700, 2 h (AID 1155).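 Note: lysis reports solute entry through the parasite surface anion channel PSAC; channel blockers reduce lysis of infected cells.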 To be noted: P. falciparum Indochina infected erythrocytes, osmotic lysis OD700; higher = more signal, called active from +8 up or from −8 down.
Test [15] in a line: osmotic lysis modulators in infected erythrocytes, primary screen, PSAC antagonist project, cell-based, P. falciparum Indochina, OD700, 3 h (AID 1156). The settings on record: higher = more signal, called active from +8 up or from −8 down.
The nature of test [16]: PSAC antagonists in infected red cells, primary screen, cell-based, P. falciparum Indochina, OD700, 18 h (AID 1157). To be noted: P. falciparum Indochina infected erythrocytes, osmotic lysis OD700, 18 h; higher = more signal, called active from +8 up or from −8 down.
A short description of test [17]: modulators of S6 phosphorylation in cells, primary screen, cell-based, A549, cytoblot, luminescence, serum-stimulated (AID 1158).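 Note: serum-stimulated A549 lung adenocarcinoma cells; signal is phosphorylated S6 detected by cytoblot immunostaining with HRP secondary.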 The settings on record: A549 phospho-S6 cytoblot, 5 h, higher = more signal.
Test [18] addresses NADPH oxidase 2 (Homo sapiens) (UniProt P04839). The test can be described thus: NOX2-dependent H2O2 signal modulators, primary screen, NOX inhibitor project, cell-based, HEK293-NOX2, PMA-stimulated, Amplex Red fluorescence (AID 1159). Note: test concentration not given here. To be noted: 45 min, higher = more signal, called active from +8 up or from −8 down.
In test [19] the target is NADPH oxidase 4 (Homo sapiens) (UniProt Q9NPH5). Nature of the test: NOX4-dependent H2O2 signal modulators, primary screen, NOX inhibitor project, cell-based, HEK293-NOX4, tetracycline-induced, Amplex Red fluorescence (AID 1160). To be noted: 45 min, higher = more signal, called active from +8 up or from −8 down.
The target of test [20] is NADPH oxidase 5 (Homo sapiens) (UniProt Q96PH1). The test can be described thus: NOX5-dependent H2O2 signal modulators, primary screen, NOX inhibitor project, cell-based, HEK293-NOX5, Amplex Red fluorescence (AID 1161). The settings on record: HEK293-NOX5, ionomycin, 45 min, higher = more signal.

Results on five compounds are retold here after PubChem BioAssay.

Active and inactive are the calls of the source. Unless noted, the rule behind the calls is not given here.

Chain of NADPH oxidase 4 (Homo sapiens) (Q9NPH5 whole entry, looked up): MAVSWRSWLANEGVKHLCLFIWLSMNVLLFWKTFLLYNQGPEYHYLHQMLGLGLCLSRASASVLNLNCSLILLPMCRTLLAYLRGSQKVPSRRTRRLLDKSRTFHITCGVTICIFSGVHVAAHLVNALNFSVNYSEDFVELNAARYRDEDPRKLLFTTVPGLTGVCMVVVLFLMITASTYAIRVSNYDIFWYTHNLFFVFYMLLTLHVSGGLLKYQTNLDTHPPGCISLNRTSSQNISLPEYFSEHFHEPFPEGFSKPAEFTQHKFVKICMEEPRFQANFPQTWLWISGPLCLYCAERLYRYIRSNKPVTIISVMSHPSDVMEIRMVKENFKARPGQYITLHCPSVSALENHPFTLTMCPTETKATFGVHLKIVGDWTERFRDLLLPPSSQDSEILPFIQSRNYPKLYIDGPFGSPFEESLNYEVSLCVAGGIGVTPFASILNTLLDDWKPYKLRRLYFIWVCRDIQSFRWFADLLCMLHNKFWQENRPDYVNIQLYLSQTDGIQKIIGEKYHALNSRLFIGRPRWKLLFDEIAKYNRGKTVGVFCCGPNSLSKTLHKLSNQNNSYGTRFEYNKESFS
Chain of NADPH oxidase 5 (Homo sapiens) (Q96PH1 whole entry, looked up): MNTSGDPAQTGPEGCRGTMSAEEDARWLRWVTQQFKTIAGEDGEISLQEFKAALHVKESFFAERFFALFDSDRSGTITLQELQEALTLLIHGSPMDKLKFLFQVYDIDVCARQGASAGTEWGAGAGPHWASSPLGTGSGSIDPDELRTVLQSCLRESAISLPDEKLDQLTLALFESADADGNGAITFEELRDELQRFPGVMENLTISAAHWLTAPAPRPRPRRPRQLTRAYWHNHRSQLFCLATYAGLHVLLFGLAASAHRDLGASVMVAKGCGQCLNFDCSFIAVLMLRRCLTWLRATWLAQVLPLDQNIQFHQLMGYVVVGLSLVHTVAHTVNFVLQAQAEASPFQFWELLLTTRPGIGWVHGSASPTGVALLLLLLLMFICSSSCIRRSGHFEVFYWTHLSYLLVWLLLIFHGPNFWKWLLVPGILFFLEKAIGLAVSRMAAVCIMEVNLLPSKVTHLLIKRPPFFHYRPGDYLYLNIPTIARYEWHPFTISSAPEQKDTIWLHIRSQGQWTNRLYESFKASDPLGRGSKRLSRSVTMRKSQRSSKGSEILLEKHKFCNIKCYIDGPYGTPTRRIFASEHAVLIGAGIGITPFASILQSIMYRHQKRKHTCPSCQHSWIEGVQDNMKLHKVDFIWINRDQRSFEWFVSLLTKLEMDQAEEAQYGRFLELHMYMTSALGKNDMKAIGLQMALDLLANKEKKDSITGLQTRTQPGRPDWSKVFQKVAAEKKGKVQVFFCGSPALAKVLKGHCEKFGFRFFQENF
Chain of NADPH oxidase 2 (Homo sapiens) (P04839 whole entry, looked up): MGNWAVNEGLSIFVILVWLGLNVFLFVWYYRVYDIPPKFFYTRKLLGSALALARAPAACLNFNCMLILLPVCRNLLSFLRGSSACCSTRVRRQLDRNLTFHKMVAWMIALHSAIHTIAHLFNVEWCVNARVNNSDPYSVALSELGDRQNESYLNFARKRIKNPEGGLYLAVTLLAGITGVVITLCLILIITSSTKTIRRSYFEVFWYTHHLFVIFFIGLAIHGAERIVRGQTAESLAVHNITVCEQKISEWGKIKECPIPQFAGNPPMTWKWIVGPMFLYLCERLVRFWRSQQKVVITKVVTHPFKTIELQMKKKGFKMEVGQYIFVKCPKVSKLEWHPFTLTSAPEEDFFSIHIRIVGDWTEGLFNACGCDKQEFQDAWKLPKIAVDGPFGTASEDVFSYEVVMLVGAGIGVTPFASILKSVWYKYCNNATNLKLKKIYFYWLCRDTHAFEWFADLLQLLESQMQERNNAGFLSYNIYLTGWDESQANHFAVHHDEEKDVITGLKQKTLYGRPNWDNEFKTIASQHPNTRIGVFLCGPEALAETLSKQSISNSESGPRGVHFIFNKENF
Chain of Streptavidin (Streptomyces avidinii) (P22629 whole entry, looked up): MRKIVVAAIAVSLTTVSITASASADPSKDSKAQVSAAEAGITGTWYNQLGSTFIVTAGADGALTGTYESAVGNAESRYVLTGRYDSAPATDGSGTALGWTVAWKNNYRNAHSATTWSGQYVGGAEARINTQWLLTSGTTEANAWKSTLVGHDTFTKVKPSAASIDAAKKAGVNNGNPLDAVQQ
Chain of Torsin-1A (Homo sapiens) (O14656 whole entry, looked up): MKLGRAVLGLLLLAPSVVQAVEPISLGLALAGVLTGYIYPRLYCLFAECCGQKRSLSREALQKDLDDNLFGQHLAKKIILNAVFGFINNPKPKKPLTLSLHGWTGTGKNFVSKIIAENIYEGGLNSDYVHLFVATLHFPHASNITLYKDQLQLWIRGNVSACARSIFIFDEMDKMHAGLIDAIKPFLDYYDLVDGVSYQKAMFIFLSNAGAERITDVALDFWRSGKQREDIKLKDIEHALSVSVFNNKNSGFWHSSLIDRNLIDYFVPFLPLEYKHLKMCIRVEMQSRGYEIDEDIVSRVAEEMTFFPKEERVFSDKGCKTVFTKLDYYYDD

For the compound `COC(=O)[C@H](C)NC(=O)CCC1CC(OC(=O)NCc2cccc3ccccc23)CC2(CCCC(COC(=O)NCCOc3ccccc3)O2)O1` (stereo not given in full), the composite z-score in [1] was 0.029; in [6], 0.688; in test [7], -0.025; in [8], 0.182; in test [9], -0.13; in test [10], 0.334. In addition, the composite z-score in test [12] was -0.186. Further, the z-score in test [2] is -2.56 (inactive); in [3], 0.0153 (inactive); in test [4], -0.709 (inactive); in test [5], 0.222 (inactive); in [11], -0.677 (inactive); in [13], 7.46 (inactive). Also, the z-score is 0.622 (inactive) in test [14]; -0.363 (inactive) in test [15]; 0.346 (inactive) in [16]; 0.152 in [17]; 0.00289 (inactive) in test [18]; -0.292 (inactive) in test [19]. This compound gave a z-score in test [20] of -0.19.
Take `O=C1C[C@@H](O)[C@@H](O)[C@@H]2[C@@H]3C(=O)N(c4ccc(F)cc4F)C(=O)[C@@H]3CC[C@H]12`: the composite z-score is 0.0583 in test [1]; 0.234 in test [6]; -0.101 in [7]; 0.403 in test [8]; 0.302 in [9]; 1.09 in test [10]. Also, in [12], the composite z-score was -0.147. The z-score is -1.24 (inactive) in [2]; 0.0279 (inactive) in test [3]; 0.064 (inactive) in test [4]; -0.13 (inactive) in test [5]; -0.706 (inactive) in test [11]; -0.0503 (inactive) in [13]. Further, the z-score was 0.0554 (inactive) in [14]; -0.737 (inactive) in [15]; 0.06 (inactive) in [16]; 0.0123 in [17]; 1.09 (inactive) in test [18]; 0.366 (inactive) in test [19]. The same compound had a z-score in [20] of -0.158.
On to `CO[C@@H]1C=CCC(=O)N[C@@H](C)C(=O)OC[C@@H](OC)[C@H](C)C=CCC(=O)OC[C@H]1C`, for which the composite z-score in [1] is 0.552; in [6] it was -0.477; in [7] it was -0.157; in [8] it was 2.58; in test [9] it was 2.21; in test [10], 2.06. This compound also displayed a composite z-score in test [12] of -0.149. Moreover, the z-score in test [2] is -0.0206 (inactive); in [3] it was 0.457 (inactive); in test [4], 0.876 (inactive); in test [5] it was -0.384 (inactive); in test [11], 0.0083 (inactive); in test [13], -0.0896 (inactive). Further, the z-score in test [14] was 0.233 (inactive); in test [15] it was 0.442 (inactive); in test [16], 0.205 (inactive); in [17] it was 0.15; in [18], -0.27 (inactive); in test [19], 0.0964 (inactive). Besides, the z-score in test [20] was -0.367.
For the compound `CCCC[C@H]1CN2[C@@H](CC[C@@H](C)[C@@H]2c2ccc(Br)cc2)C(=O)O1`, the composite z-score was 0.132 in test [1]; 0.426 in test [6]; -0.0494 in [7]; 0.836 in test [8]; 0.716 in [9]; 0.456 in [10]. In [12], this compound yielded a composite z-score of -0.0275. Also, the z-score is -1.44 (inactive) in test [2]; 0.616 (inactive) in [3]; 0.755 (inactive) in test [4]; -0.0888 (inactive) in [5]; -0.461 (inactive) in [11]; 2.91 (inactive) in [13]. Besides, the z-score in [14] was 0.809 (inactive); in test [15], -0.192 (inactive); in test [16] it was 0.711 (inactive); in test [17], -0.46; in test [18], 1.43 (inactive); in test [19] it was 0.516 (inactive). The compound also showed a z-score in [20] of 1.47.
As for `CC(CCN1CCCc2nc(C)c(C)cc21)=NOC[C@@H](C)[C@H](OCc1ccccc1)C(C)C`, the composite z-score was -0.257 in test [1]; -0.983 in test [6]; -0.101 in [7]; -0.469 in test [8]; -0.931 in test [9]; 0.0185 in test [10]. The same compound gave a composite z-score in test [12] of -0.147. Besides, the z-score in test [2] is -1.01 (inactive); in [3] it was -0.47 (inactive); in test [4], -1.14 (inactive); in test [5], -0.186 (inactive); in test [11], 0.259 (inactive); in test [13], 1.25 (inactive). The z-score is -1.75 (inactive) in test [14]; -0.167 (inactive) in test [15]; -1.84 (inactive) in test [16]; 2 in test [17]; -2.43 (inactive) in [18]; -1.68 (inactive) in test [19]. In test [20], this compound had a z-score of -1.12.
